Several values for one entry are separate records, joined by “and”; a condition that tells them apart may be missing. Equal entries are not always repeated. Records with an inconclusive call do not appear. Activity calls are given as the source filed them. Unless noted, the call rests on the fitted dose curve; in most records, active means well fitted curve in the direction sought with a large enough effect; inconclusive means small, poorly fitted or top-dose-only effect, or another doubt; inactive means no such curve, though single readings can be large; an effect the other way counts as inactive or inconclusive.
Columns and labels:
[1] = biological target: Cellular tumor antigen p53 (Homo sapiens) (UniProt P04637); test: Primary qHTS for small molecule compounds that upregulate eGFP-tagged delta133p53alpha (in N-terminal) cells. (AID 2060322); conditions: NCI-H358 eGFP-delta133p53alpha fluorescence, 24 h; activation: stronger effect = higher value;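 further: cells pre-induced with doxycycline then dosed without doxycycline; 0% = DMSO vehicle and 100% = reference activator; nearly all actives have a fitted effect of over 75% in size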
Sequence of Cellular tumor antigen p53 (Homo sapiens) (P04637 whole entry, looked up): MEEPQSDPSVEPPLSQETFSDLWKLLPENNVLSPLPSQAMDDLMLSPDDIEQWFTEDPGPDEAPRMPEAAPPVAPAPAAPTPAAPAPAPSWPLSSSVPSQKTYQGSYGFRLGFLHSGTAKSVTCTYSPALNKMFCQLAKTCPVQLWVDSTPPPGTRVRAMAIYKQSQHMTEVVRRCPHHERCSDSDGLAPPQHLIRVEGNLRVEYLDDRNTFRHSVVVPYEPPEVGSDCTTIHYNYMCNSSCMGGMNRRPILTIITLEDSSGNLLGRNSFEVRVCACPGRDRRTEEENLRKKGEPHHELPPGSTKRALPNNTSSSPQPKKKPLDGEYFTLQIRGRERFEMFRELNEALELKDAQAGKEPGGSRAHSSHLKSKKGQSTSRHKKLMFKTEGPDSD
Method in brief: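 NCI-H358 cells pre-induced 24 h with 10 ng/ml doxycycline for eGFP-delta133p53alpha, plated dox-free and exposed 24 h at 37C to titrated compounds. Fixed, Hoechst-stained; gated GFP peak intensity by laser scanning cytometry, normalized to DMSO (0%) and 57.5 uM 5-azacytidine (100%).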

[2] = biological target: Cellular tumor antigen p53 (Homo sapiens) (UniProt P04637); test: Primary qHTS for small molecule compounds that upregulate eGFP-tagged delta133p53alpha (in C-terminal) cells. (AID 2060324); conditions: NCI-H358 delta133p53alpha-eGFP (C-terminal tag), GFP fluorescence imaging, 24 h; series mostly up to 57.5 µM;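 further: 0% = DMSO wells and 100% = 57.5 µM 5-azacytidine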
Method in brief: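 Readout: filtered GFP peak intensity of gated cells (laser scanning cytometer), normalized plate-wise to intraplate controls, DMSO wells = 0% activity. Cells: NCI-H358 D133p53a-eGFP, dox 100 ng/ml 24 h beforehand, then compound 24 h, 37 °C.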

[3] = biological target: Aldehyde dehydrogenase, mitochondrial (Homo sapiens) (UniProt P05091); test: qHTS for Inhibitors of the Aldehyde Dehydrogenase Family (ALDH2) Validation screens (AID 2061302; active means well fitted inhibition curve with a large enough effect; title and protocol of this record describe different tests;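 further: plate controls were DMSO vehicle for no effect and maximal DPI positive control response for full effect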); conditions: ALDH inhibition qHTS; series mostly up to 42.6 µM
[4] = biological target: Retinaldehyde dehydrogenase 3 (Homo sapiens) (UniProt P47895); test: qHTS for Inhibitors of the Aldehyde Dehydrogenase Family (ALDH1A3) Validation screen (AID 2061312); conditions: ALDH1A3 enzyme inhibition qHTS validation, fluorescence; series mostly up to 84.7 µM; further: on the % scale 0 is the no-effect control and ±100 the full control effect; nearly all actives have a fitted effect of over 45% in size

CC(=O)O[C@H]1Cc2ccccc2N(C(N)=O)c2ccccc21
inactive: activation [1] 5.86% | Potency [2] | Potency [3] | Potency [4]

COc1cc([C@@H]2c3cc4c(cc3[C@H](O)C3COC(=O)[C@@H]32)OCO4)cc(OC)c1OC (some centres undefined)
inactive: activation [1] -47.3% | Potency [2] | Potency [3] | Potency [4]

Cn1c(=O)c2[nH]c(-c3ccccc3)nc2n(C)c1=O
inactive: activation [1] -37% | Potency [2] | Potency [3] | Potency [4]

CNCCC(Oc1ccccc1C)c1ccccc1 (centres undefined)
inactive: activation [1] -12.7% | Potency [2] | Potency [3] | Potency [4]

NC(=Nc1ccccc1)NC(=O)c1nc(Cl)c(N)nc1N
inactive: activation [1] -28.9% | Potency [2] | Potency [3] | Potency [4]

CN(C)CC[C@@H](c1ccc(Cl)cc1)c1ccccn1
inactive: activation [1] -9.6% and -8.57% | Potency [2] | Potency [3] | Potency [4]

C[C@H]1CC2C3CCC4=CC(=O)C=C[C@]4(C)[C@@]3(Cl)[C@@H](O)C[C@]2(C)[C@@]1(O)C(=O)CO (some centres undefined)
inactive: activation [1] -21.3% | Potency [2] | Potency [3] | Potency [4]

NC(N)=N[C@@H](CCC(=O)O)C(=O)O
inactive: activation [1] -4.46% | Potency [2] | Potency [3] | Potency [4]

CSc1nc(N)c2ncn([C@@H]3O[C@H](COP(=O)(O)OP(=O)(O)O)C(O)[C@H]3O)c2n1 (some centres undefined)
inactive: activation [1] -2.39% | Potency [2] | Potency [3] | Potency [4]

CCCCCCCCCCCCCCSCC(=O)O
inactive: activation [1] -11% | Potency [2] | Potency [3] | Potency [4]

O=C(O)C1=CCCNC1
inactive: activation [1] -16.6% | Potency [2] | Potency [3] | Potency [4]
